Measurements taken from PubChem BioAssay (NCI).
The panel holds about 79,000 compounds, 15% with a hit somewhere; the sample as a whole holds those more often. Cut-off read from the data, not from the text of the source: active = growth inhibition above about 70%; inactive = the rest.

What was measured:
[1] = NCI Yeast Anticancer Drug Screen. Data for the rad50 strain (AID 155);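 note: 0% = growth of vehicle-only cultures of the same strain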; conditions: S. cerevisiae rad50 strain growth inhibition; at 50.0 µM; active compounds read high
How it was run: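 Cells are treated with compound, grown, and their growth is then scored against vehicle-only cultures of the same repair-deficient yeast strain.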

[2] = NCI Yeast Anticancer Drug Screen. Data for the mec2-1 strain (AID 157); conditions: S. cerevisiae mec2-1 strain, at 50.0 µM, active compounds read high
How it was run: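 Vehicle-treated cultures served as reference for growth inhibition of compound-exposed mec2-1 yeast.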

[3] = NCI Yeast Anticancer Drug Screen. Data for the sgs1 mgt1 strain (AID 161);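 note: 0% = growth of cultures given vehicle only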; conditions: S. cerevisiae sgs1 mgt1 strain, at 50.0 µM, active compounds read high
How it was run: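 Genetically altered yeast, compound exposure, growth inhibition relative to vehicle.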

[4] = NCI Yeast Anticancer Drug Screen. Data for the cln2 rad14 strain (AID 165);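 note: 0% = growth equal to vehicle treated cultures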; conditions: S. cerevisiae cln2 rad14 strain, at 50.0 µM, active compounds read high
How it was run: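 Each compound was tested on cln2 rad14 yeast. Inhibition of growth was calculated against vehicle-exposed controls.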

[5] = NCI Yeast Anticancer Drug Screen. Data for the bub3 strain (AID 167); conditions: S. cerevisiae bub3 mutant strain, at 50.0 µM, active compounds read high
How it was run: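 Part of a panel of yeast mutants defective in DNA damage repair or cell cycle regulation. Each strain is grown with compound, and inhibition is calculated relative to solvent-treated cultures.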

[6] = NCI Yeast Anticancer Drug Screen. Data for the mlh1 rad18 strain (AID 175); conditions: S. cerevisiae mlh1 rad18 strain growth inhibition; at 50.0 µM; active compounds read high
How it was run: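 Vehicle-treated cultures served as the reference for growth inhibition in a yeast strain carrying DNA damage repair alterations exposed to each compound.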

Measured: growth inhibition

Cc1nc2nc[nH]n2c1N=Nc1ccccc1
inactive: [1] -28.3% | [2] -2.55% | [3] -9.5% | [4] -13% | [5] 7.5% | [6] 9.5%

C=CCCCCCCCCCOC=O
inactive: [1] -12.1% | [2] -5.2% | [3] 1.25% | [4] -19.8% | [5] 34.3% | [6] 3.2%

O=C(CC(C(=O)c1ccsc1)c1cccs1)c1ccsc1 (configuration not stated)
inactive: [1] -11.2% | [2] -19.2% | [3] 18.6% | [4] 24.5% | [5] 28.9% | [6] 3%

O=C(Nc1ccccc1)c1ccc2ccccc2n1
inactive: [1] -12.7% | [2] -31% | [3] -22.1% | [4] -10.1% | [5] 10.6% | [6] 6.75%

CC(C)n1ncc2c(N)ncnc21
inactive: [1] 4.2% | [2] -2.2% | [3] -6.8% | [4] -26.8% | [5] 21.4% | [6] -3.8%

O=C(O)C(Cc1c[nH]c2ccccc12)Nc1ccc([N+](=O)[O-])cc1[N+](=O)[O-] (configuration not stated)
inactive: [1] -27.7% | [2] -3.95% | [3] 13.8% | [4] -10.7% | [5] 3.6% | [6] 7.55%

N/C(=N\N=C\C1CC2C=CC1C2)NO (configuration not stated)
inactive: [1] 5.3% | [2] -11.4% | [3] -9.8% | [4] -0.05% | [5] -16.6% | [6] -4.55%

O=C(/C=C\c1ccc(/C=C\C(=O)c2ccccc2O)cc1)c1ccccc1O
inactive: [1] 8.5% | [2] -13.3% | [3] -8.75% | [4] -3.75% | [5] 22.2% | [6] -23.3%

O=C(c1ccc(Cl)s1)C(Cl)C(Cl)c1ccc(Cl)s1 (configuration not stated)
inactive: [1] -20.5% | [2] -2.4% | [3] 1.2% | [4] -12.4% | [5] 29.6% | [6] -3.55%

CCCCc1ccc(-n2cnc3c(=O)[nH]c(N)nc32)cc1
inactive: [1] 5.15% | [2] 29% | [3] -8.3% | [4] -0.4% | [5] 30.8% | [6] 26.5%

C/C(=N\N)c1cnc(N)nc1C
inactive: [1] -2.75% | [2] 5.4% | [3] 7.65% | [4] -6.3% | [5] -11.7% | [6] -12.8%

Cc1ccc(S(=O)(=O)Nc2ccc(S(C)(=O)=O)cc2)cc1
inactive: [1] 2.4% | [2] -4.2% | [3] -5.6% | [4] -36.4% | [5] 3.85% | [6] 3.3%

COCC(=O)C(C(C)=O)C(c1ccncc1)C(C(C)=O)C(=O)COC (configuration not stated)
inactive: [1] -7.75% | [2] 14.9% | [3] 6.85% | [4] -10.2% | [5] -1.6% | [6] -20.4%

Cc1cc(NS(=O)(=O)c2ccc(Nc3c4ccccc4nc4c(C(=O)NCCN(C)C)ccc(Cl)c34)cc2)no1
inactive: [1] -9.25% | [2] 17.1% | [3] -2.4% | [4] 6.1% | [5] -3.25% | [6] 63.5%

CNC(=O)OCC1=CC(=O)C=C(OC)C1=O
inactive: [1] 7.3% | [2] -14.9% | [3] 18.4% | [4] 14.4% | [5] 2.45% | [6] 9%

COc1ccc(NC(=O)C(=O)c2c(O)c3ccc(O)cc3oc2=O)c([N+](=O)[O-])c1
inactive: [1] 14.4% | [2] 9.95% | [3] 1% | [4] 3.95% | [5] -2.85% | [6] -6.1%

COc1ccc([N+](=O)[O-])c(C#N)c1
inactive: [1] 5.95% | [2] -2.2% | [3] 3.35% | [4] -9.75% | [5] -9.4% | [6] -46.6%

O=S1(=O)C=C(N2CCCCC2)c2ccccc21
inactive: [1] 2.65% | [2] 2.05% | [3] -4% | [4] -13.3% | [5] -52% | [6] 11.8%

CCCCCCOCC(=O)OC
inactive: [1] 10.2% | [2] -9.6% | [3] -1.55% | [4] 8.35% | [5] 9.2% | [6] -2.85%

CC(=O)c1cc2c(cc1C)C(C(C)C)CCC2(C)C (configuration not stated)
inactive: [1] 3.75% | [2] -14.6% | [3] 6.55% | [4] -18.8% | [5] 41.7% | [6] 6.85%

CCCCn1cnnc1NS(=O)(=O)c1cc(C)c(Cl)cc1SCC(=O)O
inactive: [1] -20.5% | [2] -5.25% | [3] 6.15% | [4] 0.4% | [5] -13.8% | [6] -5.5%

Cc1ccc(S(=O)(=O)N2CCSCCSCCSCCN(S(=O)(=O)c3ccc(C)cc3)CC2)cc1
inactive: [1] 7.05% | [2] -0.8% | [3] 4.25% | [4] 15.6% | [5] -4.1% | [6] 23.1%

CCN(CC)CCCC(C)NCCCN (configuration not stated)
inactive: [1] -7.15% | [2] -9.05% | [3] -5.4% | [4] -5.4% | [5] -23.3% | [6] -10%

CCOC(=O)c1cn(C)c2c1C(=O)C(C(=O)OCC)CC(=O)N2 (configuration not stated)
inactive: [1] -4.55% | [2] -4.15% | [3] -11.6% | [4] -53.6% | [5] -6.4% | [6] -8.25%

O=C(Cn1c2c(c3ccccc31)CCCC2)NC1CCCCC1
inactive: [1] 2.6% | [2] -28.4% | [3] 21.9% | [4] 30.3% | [5] 1.25% | [6] 9.7%

CN(C)NC(=O)Oc1ccc(Cl)cc1
inactive: [1] -0.25% | [2] -0.35% | [3] -11.4% | [4] -4.55% | [5] -33.3% | [6] 2.75%

Cc1cccc(C)c1NC(=O)C(=O)CC(=O)c1sc(Nc2c(C)cccc2C)nc1C
inactive: [1] 12.1% | [2] -10.9% | [3] 26.2% | [4] -22.9% | [5] 16.6% | [6] 16.9%

CC(C)CC(=O)NC(C(=O)NC(C(=O)NC(CC(C)C)C(O)CC(=O)NC(C)C(=O)NC(CC(C)C)C(O)CC(=O)O)C(C)C)C(C)C (configuration not stated)
inactive: [1] 5.8% | [2] -18.4% | [3] -20.9% | [4] 7.6% | [5] 5.95% | [6] -9.75%

COC(=O)CCC(=O)CC(=O)C(=O)Nc1ccc(F)cc1
inactive: [1] 3.2% | [2] 3.75% | [3] -1.7% | [4] -2.6% | [5] -15.6% | [6] 7.75%

COc1cccc(-n2cnc3c(=S)nc[nH]c32)c1
inactive: [1] 4.2% | [2] -9.3% | [3] 9.7% | [4] -41.6% | [5] -4.85% | [6] 1.9%

O=C(O)CN1C(=O)C2C3c4ccccc4C(c4ccccc43)C2C1=O (configuration not stated)
inactive: [1] -5.65% | [2] -4.7% | [3] 1.25% | [4] -26.6% | [5] -19.6% | [6] 0%

C/C=C/c1ccc(OC(C)C(=O)c2ccc3c(c2)OCO3)c(OC)c1 (configuration not stated)
inactive: [1] -12.4% | [2] -28.9% | [3] 8.8% | [4] -10.5% | [5] 6.7% | [6] -7.05%

CCCNC(=O)Cn1c(C)cc2ccccc21
inactive: [1] 6.55% | [2] 6.25% | [3] 26.2% | [4] 22.7% | [5] 15.4% | [6] -82.5%

O=C(O)COc1cc(Cl)cc(F)c1Cl
inactive: [1] -23.6% | [2] 4.1% | [3] -9.4% | [4] -33.2% | [5] -7.85% | [6] -2.55%

CC12CCC(C/C1=N\NC(N)=O)C2(C)C (configuration not stated)
inactive: [1] 4.2% | [2] -16.6% | [3] -18.2% | [4] 2.55% | [5] -19.9% | [6] -1.45%

COc1c2cc3c(cc2nc2occc12)OCO3
inactive: [1] 1.1% | [2] -5.35% | [3] -9.3% | [4] 2.6% | [5] -11.2% | [6] 5.55%

COC(=O)CCCN1C(=O)c2ccccc2C1=O
inactive: [1] -8.15% | [2] -12.7% | [3] -20.8% | [4] -69.8% | [5] 5.6% | [6] -3.95%
